# Measurements: the supplement of paper PMC9262897, “Low-cost anti-mycobacterial drug discovery using engineered E. coli” (Nature Communications, 2022)
# Counter-ions that a name gives are not always drawn. ± gives the standard deviation of the averaged measurements.
# System: E. coli TESEC Mtb Alr
# Test: growth (OD600 after 10 h); higher = more growth (less inhibition)
# Conditions: arabinose 10000000 nM; compound 0.1 mM; raw OD600 reference: median of DMSO wells […], cell-free background 0.052
# Procedure: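 TESEC Mtb Alr E. coli (ΔaraC ΔtolC ΔentC Δalr ΔdadX, arabinose-inducible Mtb Alr) or the Alr+ wild-type control strain, grown in defined M9-fructose medium without D-alanine in 96-well plates with Prestwick library compounds at 0.1 mM and 1% DMSO. Low Alr induction is 0.1 µM arabinose and high induction is 10 mM arabinose.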
row,SMILES,growth
1,O=C1OC(CN2CCOCC2)CN1/N=C/c1ccc([N+](=O)[O-])o1 (centres undefined) [Furaltadone hydrochloride],0.0562 ± 0.0033
2,CN(C)CCCN1c2ccccc2CCc2ccccc21 [Imipramine hydrochloride],0.21 ± 0.11
3,CCOC(=O)O[C@]1(C(=O)OCCl)CC[C@H]2[C@@H]3CCC4=CC(=O)C=C[C@]4(C)[C@H]3[C@@H](O)C[C@@]21C [Loteprednol etabonate],0.219 ± 0.024
4,CCCNC(C)C(=O)Nc1ccccc1C (centres undefined) [Prilocaine hydrochloride],0.333 ± 0.008
5,NS(=O)(=O)c1cc2c(cc1Cl)NCNS2(=O)=O [Hydrochlorothiazide],0.367 ± 0.019
6,Cc1cc2c(s1)Nc1ccccc1N=C2N1CCN(C)CC1 [Olanzapine],0.319 ± 0.01
7,Nc1ccc(C(=O)O)c(O)c1 [4-aminosalicylic acid],0.302 ± 0.014
8,CC(=O)Oc1ccc(C(c2ccc(OC(C)=O)cc2)c2ccccn2)cc1 [Bisacodyl],0.39 ± 0.0069
9,"CN(Cc1cnc2nc(N)nc(N)c2n1)c1ccc(C(=O)N[C@@H](CCC(=O)O)C(=O)O)cc1 (racemic) [Amethopterin (R,S)]",0.125 ± 0.0053
10,CC(C(=O)O)c1ccc(C(=O)c2ccccc2)s1 (centres undefined) [Tiaprofenic acid],0.35 ± 0.019
11,Nc1c2ccccc2nc2ccccc12 [Aminacrine],0.0885 ± 0.027
12,CCCC(CCC)C(=O)O [Valproic acid],0.358 ± 0.022
13,Cc1[nH]cnc1CN1CCc2c(c3ccccc3n2C)C1=O [Alosetron hydrochloride],0.289 ± 0.0097
14,CN(C)c1nc(N(C)C)nc(N(C)C)n1 [Altretamine],0.317 ± 0.02
